Assay results as given in PubChem BioAssay (NCATS).
Records with an inconclusive call do not appear. A call without a number means that no potency is given here. The source made the active and inactive calls. The call rests on the fitted dose curve; in most records, active means well fitted inhibition curve with a large enough effect; inconclusive means small, poorly fitted or top-dose-only effect; inactive means flat fitted curve, though single readings scatter.

These compounds were tested against Calcium and integrin-binding protein 1 (Homo sapiens) (UniProt Q99828) (assay: Primary qHTS for Identification of Calcium Integrin Binding Protein 1 (CIB1) Competitor (AID 1508620;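 further: GST tagged CIB1 binding a fluorescein labelled alphaIIb integrin peptide tracer; top concentration of the series differs between compounds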)). Details: CIB1-GST / FITC-alphaIIb peptide fluorescence polarization; series mostly up to 114 µM.
In short: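 Fluorescence polarization competition: CIB1-GST (1 uM final) preincubated with compound 15 min at room temperature, then FITC-labeled alphaIIb peptide (100 nM final) added for another 15 min. Polarization read at Ex 480/Em 540.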

Chain of Calcium and integrin-binding protein 1 (Homo sapiens) (Q99828 whole entry, looked up): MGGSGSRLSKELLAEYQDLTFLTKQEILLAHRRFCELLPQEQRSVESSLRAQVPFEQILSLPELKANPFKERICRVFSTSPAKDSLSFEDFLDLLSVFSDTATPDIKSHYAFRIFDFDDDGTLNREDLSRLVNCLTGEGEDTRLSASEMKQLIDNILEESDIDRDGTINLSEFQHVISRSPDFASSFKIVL

Compound	Potency
NC(=O)c1cccc(C[C@H](C(=O)O)N2C(=O)c3ccc(C(=O)O)cc3C2=O)c1	inactive
Cc1ccc(CNc2ccc(N3CCOCC3)cc2)cc1	inactive
COc1ccccc1NC(=O)C1=C(C)NC(Nc2nc3ccccc3o2)=NC1c1ccccc1Br (stereo not given)	inactive
Cc1ccccc1-c1csc2ncnc(Sc3nnnn3C)c12	inactive
CCC1CCC2(C1)N=C(Nc1nc3ccccc3o1)NC1=C2C(=O)CCC1 (stereo not given)	inactive
CC(C)Nc1cccc(S(=O)(=O)N2CCCN(S(=O)(=O)c3ccc4c(c3)OCCO4)CC2)c1	inactive
Cc1cc(-c2ccccc2)n2ncc(C(=O)Nc3ccccc3Sc3ccccc3)c2n1	inactive
CN(Cc1ccco1)c1ncnc2ccc(-c3ccc4c(ccn4C)c3)cc12	inactive
Cc1cc(C)nc(NC(=S)N2CC3CN(c4ncc(C(F)(F)F)cc4Cl)CC3C2)c1 (stereo not given)	inactive
COc1ccc(OCc2cc(C3Nc4ccccc4C(=O)N3Cc3ccccc3)ccc2OC)cc1 (stereo not given)	inactive
COc1cccc(C2=Nn3c(nnc3-c3cc(OC)ccc3OC)SC2)c1	inactive
Cc1noc(C)c1-c1ccc2ncnc(NCc3ccc(C(F)(F)F)cc3)c2c1	inactive
Cc1cccc(-n2cnc3cc(C(=O)N4CCC(c5ccccc5)CC4)ccc32)c1	inactive
Cc1cc(C)n2ncc(C(=O)NC3CCC(C(C)(C)C)CC3)c2n1 (stereo not given)	inactive
CCCCNC(=S)NCCCc1cnc[nH]1	inactive
CCc1c(C)nc2cc(-c3ccc(OC)c(OC)c3)nn2c1N1CCCC1	inactive
Fc1ccc(-c2ccc(Nc3nc(-c4ccncc4)nc4ccccc34)cc2F)cc1	inactive
Cc1cccc(-c2nnc(C)n2CCCn2ccnc2)c1N	inactive
COc1ccc(-c2nc3ccccc3c(=O)n2Cc2ccccc2)cc1CNc1ccc(NC(C)=O)cc1	inactive
O=C(Nc1cncc(-c2cccc3ccccc23)c1)c1cccs1	inactive

Compound	Potency
O=S(=O)(c1ccc2c(c1)OCCO2)N1CCN(S(=O)(=O)c2cc(F)c(F)cc2F)CC1	inactive
O=[S+]([O-])(Nc1ccc(N2CCNCC2)cc1)c1ccc(NCc2cccc(Cl)c2O)cc1	inactive
Cc1c(P(=O)(c2ccccc2)c2ccccc2)c2ccccc2n1C	inactive
COc1ccc(C2Nc3ccccc3C(=O)N2Cc2ccccc2)cc1COc1cccc(C(F)(F)F)c1 (stereo not given)	inactive
CC(C)(C)OC(=O)NCc1nnc(C(C(=O)OCc2ccccc2)c2ccccc2)s1 (stereo not given)	inactive
CCNc1cccc(S(=O)(=O)N2CCCN(S(=O)(=O)c3ccc4c(c3)OCCO4)CC2)c1	inactive
Cc1noc(C)c1-c1cccc(-c2nn3c(=O)cc(N4CCNCC4)nc3s2)c1	inactive
CCOc1ccccc1-c1nnc2n1N=C(c1cc(OC)cc(OC)c1)CS2	inactive
CC(=O)N1CCN(c2ccc(N)cc2)CC1	inactive
COc1ccccc1C1=Nn2c(nnc2-c2ccccc2C)SC1	inactive
Cc1c(C(=O)O)[nH]c2c1C(=O)CCC2	inactive
Cc1ccc(OCCn2c3c(c4ccccc42)CCN(C(=O)C2CCCCC2)C3)cc1	inactive
COc1ccc(CC(=O)Nc2nc(-c3ccc4c(c3)CCN4C(=O)c3ccccc3C)c(C)s2)cc1	inactive
O=C(NCCc1nc2ccccc2n1CCOc1ccccc1F)C1CCCCC1	inactive
C[C@@H](NC(c1ccc(F)cc1)c1ccc2cccnc2c1O)c1ccccc1 (stereo not given in full)	inactive
COc1ccccc1NS(=O)(=O)c1ccc2c(c1)CCC(=O)N2	inactive
COc1ccc(C2Nc3ccccc3C(=O)N2Cc2ccccc2)cc1COc1c(C)cccc1C (stereo not given)	inactive
O=C(O)c1cccc(-c2cccc(-c3nn4c(=O)cc(N5CCNCC5)nc4s3)c2)c1	inactive
NC(=O)c1c(NC(=O)c2ccncn2)sc2c1CCCC2	inactive
CC(C)(C)OC(=O)N1CCN(c2ccc(NCc3ccc(-c4ccccc4F)o3)cc2)CC1	inactive
